# Results reported in the supplement of paper PMC7156485.
# ± gives the standard deviation of the averaged measurements.
# What was measured:
# Details in all cases: concentration: 10 µM; 24 h
# HCC1569 [1] = assay: cell number relative to DMSO (% of DMSO); higher = more cells (less growth inhibition / toxicity)
# Procedure, shortened: (§1)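 For HCC1569 and TDF cells, compounds at 10 µM were applied for 24 h at 37 °C in triplicate in 384-well plates. Cells were fixed in 3.7% formaldehyde, stained for H1.0 and with DAPI, and imaged at ×10 over six fields per well. The endpoint, H1.0 nuclear intensity or cell number, is shown as percent of the plate control using the median of replicates. Positional effects were smoothed for HCC1569 only.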
# TDF [2] = assay: as above
# Procedure, shortened: as §1
# TDF [3] = assay: H1.0 immunofluorescence intensity relative to DMSO (% of DMSO); higher = stronger H1.0 induction, active = 120 or more
# Procedure, shortened: as §1
# HCC1569 [4] = assay: H1.0 immunofluorescence intensity relative to DMSO (% of DMSO); higher = stronger H1.0 induction, active = 140 or more
# Procedure, shortened: as §1
# 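For H1.0 immunofluorescence intensity relative to DMSO in this document: TDF is a line of transformed human dermal fibroblasts of mesenchymal origin.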
# 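For cell number relative to DMSO in this document: TDF denotes transformed human dermal fibroblasts of mesenchymal origin.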
SMILES,cell number (HCC1569 [1]),cell number (TDF [2]),H1.0 immunofluorescence intensity (TDF [3]),H1.0 immunofluorescence intensity (HCC1569 [4])
Nc1c2c(nc3ccccc13)CCCC2 [Tacrine],102,97.1,95.7 (inactive),109 (inactive)
C=C1C(=CC=C2CCCC3(C)C2CCC3C(C)CCCC(C)(C)O)CC(O)CC1O (centres undefined) [Calcitriol],102,100,98.2 (inactive),112 (inactive)
CC1CCC2C(C)C(OC(=O)CCC(=O)O)OC3OC4(C)CCC1C32OO4 (centres undefined) [Artesunate],87.2 ± 1.8,88.2 ± 5.5,99.1 (inactive),124 (inactive)
"CCCCCCN(CCCCCC)C(=O)Cc1c(-c2ccc(F)cc2)[nH]c2ccccc12 [N,N-Dihexyl-2-(4-fluorophenyl)indole-3-acetamide]",95.6,102,93.3 (inactive),94.3 (inactive)
CC1(C)SC2C(NC(=O)C(N)c3ccc(O)cc3)C(=O)N2C1C(=O)O (centres undefined) [Amoxicillin],107,103,105 (inactive),104 (inactive)
CCC(=O)OC1(C(=O)SCF)C(C)CC2C3CC(F)C4=CC(=O)C=CC4(C)C3(F)C(O)CC21C (centres undefined),98.9,105,86.8 (inactive),116 (inactive)
CN1CCN(CCCCN2C(=O)CN(/N=C/c3ccc(-c4ccc(Cl)cc4)o3)C2=O)CC1.Cl.Cl,98.2,102,92.6 (inactive),115 (inactive)
COC(=O)CCc1ccc(OCC(O)CNC(C)C)cc1 (centres undefined) [Esmolol],100,95.1,101 (inactive),91.9 (inactive)
O=c1[nH]c2cc(C(F)(F)F)ccc2n1-c1cc(C(F)(F)F)ccc1O,101,95.9,96.6 (inactive),98.4 (inactive)
Cc1c(CC(C)(C)C(=O)O)n(Cc2ccc(Cl)cc2)c2ccc(F)cc12,107,86.5,105 (inactive),99.6 (inactive)
CN(Cc1ccc(C(C)(C)C)cc1)Cc1cccc2ccccc12 [Butenafine],101,92.9,104 (inactive),100 (inactive)
CCC=CCC=CCC=CCC=CCC=CCCC(=O)OC(COCCCCCCCCCCCCCCCC)COP(=O)([O-])OCC[N+](C)(C)C (centres undefined),105,107,94.3 (inactive),99.4 (inactive)
CCCCCCCCC=CCCCCCCCCCCC(=O)O [12(Z) Heneicosenoic acid],103,98,95.5 (inactive),115 (inactive)
O=c1c(O)c(-c2ccccc2O)oc2cc(O)cc(O)c12 [Datiscetin],101,106,92.1 (inactive),87.7 (inactive)
NC(=O)Nc1sc(-c2ccc(F)cc2)cc1C(N)=O,75.6,60.6,96.3 (inactive),177 (active)
O=C(O)C=CC(=O)O.O=C(O)C=CC(=O)O.OCCOCCN1CCN(C2=Nc3ccccc3Sc3ccccc32)CC1 [Quetiapine Fumarate],99.3,97.8,94.5 (inactive),100 (inactive)
COc1cccc2c1C1CN(CCCCn3c(=O)[nH]c4c(sc5ncc(-c6ccccc6)nc54)c3=O)CC1CO2.Cl (centres undefined) [Fiduxosin hydrochloride],88.8,103,102 (inactive),116 (inactive)
CCC=CCC=CCC=CCC=CCC=CCCCC(=O)O,98,102,90.4 (inactive),96.4 (inactive)
NC1(C(=O)O)CCc2cc(C(=O)O)ccc21 (centres undefined),101,113,88.5 (inactive),84.5 (inactive)
CC(CN(C)C)CN1c2ccccc2Sc2ccc(C#N)cc21 (centres undefined),93.5,90.4,118 (inactive),108 (inactive)
CC1CNCCN1S(=O)(=O)c1cccc2cnccc12.Cl.Cl (centres undefined) [H-7 dihydrochloride],96.8,100,107 (inactive),95 (inactive)
CCCCc1oc2ccccc2c1C(=O)c1cc(I)c(OCCN(CC)CC)c(I)c1.Cl [Amiodarone.HCl],99.7,105,93.8 (inactive),110 (inactive)
CC(C)NCC(O)c1ccc(O)c(O)c1.O=C(O)C(O)C(O)C(=O)O (stereo not drawn) [S(+)-Isoproterenol (+)-bitartrate],105,97.6,91.8 (inactive),93.4 (inactive)
CC(C)c1cc(C(C)C)c(-c2csc(N(CCN(C)C)Cc3cccnc3)n2)c(C(C)C)c1,50.7,55.2,146 (active),146 (active)
CC(=O)N1CCN(C(=O)/C=C/c2ccc(Sc3ccccc3C(C)C)c([N+](=O)[O-])c2)CC1,82.5,86.4,103 (inactive),123 (inactive)
CCN1CCCC1CNC(=O)c1c(OC)ccc(Br)c1OC (centres undefined) [Remoxipride],101,101,96.7 (inactive),108 (inactive)
